This is a sample that favours compounds with a hit; in the whole collection about 1.8% have one here.
PAD4 inh: PAD4 (human) enzyme inhibition; Q9UM07; inhibition, % at 6.36 µM; AID 485272; recombinant PAD4, RCA probe fluorescence polarization; 330,000 compounds, 0.41% hits;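 active = percent inhibition above a cutoff equal to the mean of all tested compounds plus 3 SD, cut at about 15% in these data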;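 also: 0% = PAD4 with RCA probe and DMSO and 100% = probe without PAD4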
Fam108B counter: blocks mouse Fam108B hydrolase in RBBP9 counter-screen | 300,000 compounds, 0.33% hits | AID 1947 | recombinant Fam108B, FP-Rh probe fluorescence polarization | inhibition, % at 9.51 µM;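 active = inhibition above the screen mean inhibition plus 3 SD, computed separately per campaign, cut at about 18% in these data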;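 also: inhibitors lower polarization as less probe binds the enzyme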
PME-1 primary: blocks human protein phosphatase methylesterase 1 | Q9Y570 | recombinant PME-1, FP-Rh probe fluorescence polarization | inhibition, % at 5.9 µM | 320,000 compounds, 0.53% hits;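 active = inhibition above the campaign mean of all compounds plus 3 SD, cut at about 26% in these data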;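 also: competitive labeling of PME-1 active site by serine hydrolase directed probe; 0% = PME-1 with DMSO and 100% = wells lacking PME-1 enzyme; inhibitors block probe labeling so polarization falls and inhibition rises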
GSTO1 inh: counter-screen for RBBP9 inhibitors: inhibitors of human GSTO1; P78417; recombinant GSTO1, activity-based probe fluorescence polarization; inhibition, % at 5.96 µM; 300,000 compounds, 1.1% hits; AID 1974;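 active = inhibition above the campaign mean inhibition plus 3 SD, cut at about 35% in these data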;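 also: 0% = GSTO1-1 with DMSO and 100% = wells lacking GSTO1-1 enzyme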
Target sequence (P78417 whole entry, looked up): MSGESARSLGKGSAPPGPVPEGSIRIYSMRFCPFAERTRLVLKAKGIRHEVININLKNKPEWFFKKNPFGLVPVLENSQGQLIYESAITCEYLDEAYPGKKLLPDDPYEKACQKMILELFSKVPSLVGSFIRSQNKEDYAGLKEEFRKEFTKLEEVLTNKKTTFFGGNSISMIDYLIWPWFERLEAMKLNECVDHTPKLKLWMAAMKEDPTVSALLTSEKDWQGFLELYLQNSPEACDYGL
LYPLA1 counter: LYPLA1 (human) inhibition in PME1 counter-screen; O75608; recombinant LYPLA1, FP-Rh probe fluorescence polarization; inhibition, % at 5.9 µM; 320,000 compounds, 0.16% hits;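 active = inhibition above the mean of all tested compounds plus 3 SD, set per campaign, cut at about 14% in these data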;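 also: inhibitors block serine hydrolase probe labeling of LYPLA1 so polarization falls; 0% = enzyme with DMSO and 100% = wells lacking LYPLA1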
Target sequence (O75608 whole entry, looked up): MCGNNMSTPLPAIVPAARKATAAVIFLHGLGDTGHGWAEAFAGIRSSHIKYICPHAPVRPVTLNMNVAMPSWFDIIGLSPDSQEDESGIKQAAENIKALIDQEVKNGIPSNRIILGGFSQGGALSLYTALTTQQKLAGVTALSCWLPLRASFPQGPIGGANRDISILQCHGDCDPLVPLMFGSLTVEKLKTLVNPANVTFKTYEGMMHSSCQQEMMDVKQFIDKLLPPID
LYPLA2 counter: counter-screen for PME1 inhibitors: inhibitors of human LYPLA2. recombinant LYPLA2, FP-Rh probe fluorescence polarization. inhibition, % at 5.9 µM. 320,000 compounds, 0.38% hits. O95372;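 active = inhibition above the screen-wide mean plus 3 SD, limit set per campaign, cut at about 26% in these data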;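 also: 0% = LYPLA2 with DMSO and 100% = wells lacking LYPLA2 enzyme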
Target sequence (O95372 whole entry, looked up): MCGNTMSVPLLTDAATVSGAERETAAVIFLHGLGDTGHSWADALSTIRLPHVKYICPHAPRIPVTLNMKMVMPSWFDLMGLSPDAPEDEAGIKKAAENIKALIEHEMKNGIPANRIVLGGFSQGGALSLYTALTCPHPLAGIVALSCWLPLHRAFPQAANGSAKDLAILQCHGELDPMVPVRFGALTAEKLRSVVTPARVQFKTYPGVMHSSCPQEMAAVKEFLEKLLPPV
LYPLA2 conf: counter-screen for PME1 inhibitors: confirmation of human LYPLA2 inhibitors; inhibition, % at 5.9 µM; shares compounds with LYPLA2 counter; recombinant LYPLA2, FP-Rh probe fluorescence polarization; 1,100 compounds, 72% hits;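 active = mean inhibition across replicates above the hit cutoff set in the primary screen, cut at about 26% in these data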;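 also: blocked labeling of the enzyme by serine hydrolase FP-Rh probe lowers polarization; 0% = enzyme with DMSO and 100% = wells lacking LYPLA2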
LYPLA2 ABPP: blocks human acyl-protein thioesterase 2 in gel ABPP; rhLYPLA2 in mouse brain proteome, gel ABPP FP-Rh; inhibition, % at 20 µM; 150 compounds, 30% hits; AID 652029; shares compounds with LYPLA2 counter;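 active = inhibition of LYPLA2 enzyme probe labeling above about 50%, limit read from the data; inactive = inhibition below that limit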;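 also: loss of FP-Rh probe labeling of the LYPLA2 gel band measured as band density; 0% = DMSO only control band and 100% = blank gel background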
The depositor's hits bear a star.

For COc1ccc([C@H]2C(C(=O)O)=C[C@@H](CC3CCCC3)N2S(=O)(=O)c2ccc(C)cc2)cc1OC the results were PAD4 inh -1.4.
Cc1cc(C)n2nc(SC(C)C(=O)Nc3ccccc3F)nc2n1 (stereo unspecified) was read as PAD4 inh 1.9.
CCOc1ccc(NC(=O)CN(C)C(=O)c2ccc3nc(CC)c(CC)nc3c2)cc1OCC was read as PAD4 inh 7.0, Fam108B counter -0.3, PME-1 primary 0.0, GSTO1 inh -2.3, LYPLA1 counter 0.3 and LYPLA2 counter 6.7.
Screening Cc1ccc(C)c(N2C(=O)c3ccc(C(=O)OCC(=O)c4c(N)n(C)c(=O)n(C)c4=O)cc3C2=O)c1 returned PAD4 inh -0.8, Fam108B counter -3.9, PME-1 primary -0.1, GSTO1 inh -5.1, LYPLA1 counter -1.3, LYPLA2 counter 26.3* and LYPLA2 conf 44.1*.
`Cc1cc(C)c(OCC(=O)Nc2ccc(N3CCOCC3)cc2)c(Br)c1` gave PAD4 inh 0.0, Fam108B counter 2.2, PME-1 primary 6.0, GSTO1 inh -3.9, LYPLA1 counter 2.1, LYPLA2 counter 27.8* and LYPLA2 conf 1.0.
N#C/C(=C\N1CCN(Cc2ccc3c(c2)OCO3)CC1)c1nc2ccccc2s1 was read as PAD4 inh -6.8, Fam108B counter -6.6, PME-1 primary -10.4, GSTO1 inh -7.1, LYPLA1 counter 11.2, LYPLA2 counter 49.7*, LYPLA2 conf 52.5* and LYPLA2 ABPP 40.0.
COc1cc2c(cc1OC)C(CSc1ccccc1C(=O)O)=NC(C)(C)C2 was read as PAD4 inh 7.0, Fam108B counter 2.0, PME-1 primary 1.6, GSTO1 inh 8.8, LYPLA1 counter 1.1 and LYPLA2 counter 0.1.
Screening CCOC(=O)C1(C)C=C(Nc2ccc(C)cc2)C(=O)N1c1ccc(C)cc1 (stereo unspecified) returned PAD4 inh -4.6, Fam108B counter 2.6, PME-1 primary 5.0, GSTO1 inh -0.8, LYPLA1 counter 0.5, LYPLA2 counter 26.8* and LYPLA2 conf -1.9.
`COCCn1c(=O)[nH]c2cc(C(=O)NCCN3CCN(c4cccc(Cl)c4)CC3)ccc2c1=O` gave PAD4 inh -0.7, Fam108B counter 0.2, PME-1 primary -5.0, GSTO1 inh 0.3, LYPLA1 counter 5.5, LYPLA2 counter 44.6* and LYPLA2 conf 35.6*.
`COc1ccccc1C(=O)COC(=O)c1ccc(-n2cnnn2)cc1` gave PAD4 inh 6.5, Fam108B counter 1.5, PME-1 primary 2.4, GSTO1 inh 9.2, LYPLA1 counter 7.7, LYPLA2 counter 31.7* and LYPLA2 conf 23.7.
Screening NC(=O)c1nsc(C(=O)N(c2cccc(F)c2)C(C(=O)NCC2CCCO2)c2c[nH]c3ccccc23)c1N (stereo unspecified) returned PAD4 inh -0.2, Fam108B counter 0.0, PME-1 primary 4.6, GSTO1 inh -4.6, LYPLA1 counter -9.3 and LYPLA2 counter -6.9.
For C#CCOCCOCCOCCNc1nc(N2CCN(C(=O)CCCCCCCCCCNC(=O)Cn3cc(C[C@@H](C)O)nn3)CC2)nc(N2CCN(C(=O)CCCCCCCCCCNC(=O)[C@@H]([C@H](C)CC)n3cc(CCCCCN)nn3)CC2)n1 the results were PAD4 inh 0.0, Fam108B counter -2.5, PME-1 primary -0.1, GSTO1 inh 3.6, LYPLA1 counter 0.2, LYPLA2 counter 30.5* and LYPLA2 conf 28.0*.
CCOC(=O)N1CCN(CC(=O)Nc2sccc2C#N)CC1 was read as PAD4 inh -1.7, Fam108B counter 6.8, PME-1 primary 4.9, GSTO1 inh 13.7, LYPLA1 counter 10.4, LYPLA2 counter 45.3* and LYPLA2 conf 38.7*.
For COc1cc2c(cc1OC)C(C1C(=O)CCCC1=O)N(C(=O)CCl)CC2 (stereo unspecified) the results were PAD4 inh -4.3, Fam108B counter 1.0, PME-1 primary 6.3, GSTO1 inh 27.6, LYPLA1 counter -0.6 and LYPLA2 counter 1.4.
Screening Cc1cc(NC(=O)COC(=O)c2c(C)noc2C)ccc1Br returned PAD4 inh -1.2, Fam108B counter -3.9, PME-1 primary -6.1, GSTO1 inh -2.0, LYPLA1 counter 2.4, LYPLA2 counter 48.5* and LYPLA2 conf 52.8*.
Screening O=C(c1ccco1)N1CCN(CCCCN2C(=O)c3ccccc3C2=O)CC1 returned PAD4 inh -4.2, Fam108B counter 0.0, PME-1 primary -1.9, GSTO1 inh -0.1, LYPLA1 counter 5.5 and LYPLA2 counter 16.2.
Screening O=C(c1ccc(CSc2nc3ccncc3[nH]2)cc1)N1CCN(c2cccc(Cl)c2)CC1 returned PAD4 inh 0.0, Fam108B counter -0.9, PME-1 primary 1.7, GSTO1 inh -4.3, LYPLA1 counter -0.6, LYPLA2 counter 32.7* and LYPLA2 conf 30.8*.
`CCC1(c2ccccc2)NC(=O)N(CC(=O)Nc2cc(S(=O)(=O)N3CCCCC3)ccc2OC(C)C)C1=O` (stereo unspecified) gave PAD4 inh -1.4, Fam108B counter -0.6, PME-1 primary 18.1, GSTO1 inh -10.2, LYPLA1 counter -2.5 and LYPLA2 counter -2.5.
COc1ccc(S(=O)(=O)CCC(=O)N2CCN(c3ccc([N+](=O)[O-])cc3)CC2)cc1 was read as PAD4 inh -1.8, Fam108B counter -0.9, PME-1 primary 3.3, GSTO1 inh 4.2, LYPLA1 counter 9.5, LYPLA2 counter 54.9*, LYPLA2 conf 58.4* and LYPLA2 ABPP 25.0.
C[C@H](NC(=O)OC(C)(C)C)c1nnc(SCC(=O)Nc2cccc(Cl)c2)o1 was read as PAD4 inh -0.5, Fam108B counter -1.4, PME-1 primary 3.7, GSTO1 inh 0.0, LYPLA1 counter -3.5 and LYPLA2 counter -1.0.
`CC(/C=N/NC(=O)Cn1nnc(N)n1)=C\c1ccc(C(C)C)cc1` gave PAD4 inh 2.7, Fam108B counter 1.5, PME-1 primary -3.3, GSTO1 inh 0.6, LYPLA1 counter -5.0, LYPLA2 counter 62.0* and LYPLA2 conf 69.7*.
COc1ccc(N2CCN(C(=O)c3ccc(Cn4c(=S)[nH]c5ccc(N6CCOCC6)cc5c4=O)cc3)CC2)cc1 was read as PAD4 inh -5.7, Fam108B counter 13.2, PME-1 primary 3.3, GSTO1 inh 5.2, LYPLA1 counter 3.7, LYPLA2 counter 74.7*, LYPLA2 conf 71.9* and LYPLA2 ABPP 33.0.
Screening CCOc1ccc(-n2c(=S)sc3c(=O)n(-c4ccccc4)c(SC)nc32)cc1 returned PAD4 inh 4.3, Fam108B counter 0.3, PME-1 primary -5.7, GSTO1 inh 3.9, LYPLA1 counter -3.6, LYPLA2 counter 55.9* and LYPLA2 conf -2.0.

Assay outcomes: PubChem BioAssay, The Scripps Research Institute Molecular Screening Center
